Source: PubChem
Hits are enriched below; roughly 2.6% of the tested compounds scored in any of these assays.
AT treatment: qHTS Assay for Identifying a Potential Treatment of Ataxia-Telangiectasia; 320,000 compounds, 0.19% hits; AID 485349, 2010; F2112 A-T fibroblasts, KAP-1 phosphorylation AlphaLISA; neocarzinostatin DNA damage 30 min before lysis; Potency, µM (highest dose often 57.5 µM), for inactives: top-dose activation, usual class: activators; further: potency means the concentration at half of the fitted maximal effect; % of control where 0% means no effect; nearly all actives have a fitted effect of over 45% in size
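ATM-like activity read as KAP-1 phosphorylation via AlphaLISA donor/acceptor antibody pairs after lysis and 6 hr at 25C. Cells were ATM-null patient fibroblasts (F2112, hTERT), dosed 60 min, then exposed to the DSB inducer NCS for 30 min.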
Nrf2 activator: qHTS of Nrf2 Activators | AREc32 ARE-luciferase reporter (MCF7-derived line), luminescence, 24 h | Potency, µM (titrated, usually from 46.1 µM), for the others: at the highest dose activation, hits mostly activators | AID 624171, 2012 | 410,000 compounds, 0.31% hits; further: potency means the concentration at half of the fitted maximal effect; % of control where 0% means no effect; nearly all actives have a fitted effect of over 65% in size
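ARE-driven firefly luciferase activity in AREc32 cells measured after a 24 hr compound exposure at 37 deg C, using Steady-Glo reagent and a 30 min room-temperature hold.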
A549 tox: Nrf2 qHTS screen for inhibitors: counterscreen for cytotoxicity. AID 504648, 2011. Potency, µM (doses to about 46 µM), without a hit: at the highest dose activity change, negative = cytotoxicity, usual class: inhibitors. 390,000 compounds, 0.16% hits. A549 ARE-Fluc cells, CellTiter-Fluor viability, 18-24 h; further: potency means the concentration at half of the fitted maximal effect; on the % scale 0 is the no-effect control and ±100 the full control effect
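A549 ARE_Fluc cells in 5% FBS OPTI-MEM were exposed to compounds in concentration-response for 18-24 h at 37 deg C. Viability was read by CellTiter-Fluor fluorescence (Ex 405/Em 525) after 30 min, before the luciferase read.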
CCT modulator: High-Throughput Screening for Modulators of Cytosolic Chaperonin Activity. AID 651819, 2012. 360,000 compounds, 0.3% hits. purified chaperonin ATPase assay, HTRF ADP detection, 30 min. activity change, % (no concentration beside the values), hits read low; in the data active means activity change below about -30%; further: on the % scale 0 is the no-effect control and ±100 the full control effect
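Nucleotide hydrolysis assay: TRiC at 20–40 nM final (set by batch activity) with 10 uM ATP, 30 min at 37 °C, in presence of 76 uM compound. Detection by competitive ADP HTRF, 30 min ambient.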
TCR activator: Activators of T cell receptors: qHTS campaign | primary human leukocytes, anti-CD3, IL-2 HTRF, 48 h | Potency, µM (top dose mostly 9.22 µM), for inactives: top-dose activation of IL-2 secretion, usual class: activators | 330,000 tested, under 10 active; further: % of control where 0% means no effect
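Using a-CD3 beads without co-stimulation, primary human leukocytes were exposed to compounds for 48 hr. An HTRF IL-2 kit measured the cytokine, with europium-to-d2 energy transfer producing emission at 665nm upon 320nm excitation.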
Nrf2 inh: Nrf2 qHTS screen for inhibitors | A549 ARE-Fluc reporter, luciferase luminescence, 18-24 h | Potency, µM (titrated, usually from 46 µM), without a hit: at the highest dose activity change, negative = inhibition, usual class: inhibitors | 360,000 compounds, 2.1% hits; further: potency means the concentration at half of the fitted maximal effect; on the % scale 0 is the no-effect control and ±100 the full control effect; nearly all actives have a fitted effect of over 60% in size
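A549 ARE_Fluc cells (5000/well, 5% FBS OPTI-MEM) pre-incubated 2 h, then treated with compounds 18-24 h at 37C/5% CO2 in concentration-response. CellTiter-Fluor viability read first; BugLite luciferase luminescence after 15 min at room temperature gives Nrf2 activity.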
Starred values were filed as active, the others as inactive; ? = inconclusive; . = no result shown; [ ] = dose if it differs, or a comment. Unless noted, the call rests on the fitted dose curve; in most records, active means well fitted curve in the direction sought with a large enough effect; inconclusive means small, poorly fitted or top-dose-only effect, or another doubt; inactive means no such curve, though single readings can be large; an effect the other way counts as inactive or inconclusive.

SMILES	AT treatment	Nrf2 activator	A549 tox	CCT modulator	TCR activator	Nrf2 inh
COc1cccc(-c2nc(C(N)=O)c3[nH]c(=O)n(-c4cccc(Cl)c4)c3n2)c1OC	-5%	5%	3%	2	-186%	-1%
CN(C)S(=O)(=O)c1ccc(C(=O)NC2CC(=O)N(c3ccc4c(c3)OCCO4)C2)cc1 (stereo not given)	.	0%	-1%	.	.	.
CCn1c(=O)c(C(=O)Nc2nc3ccccc3[nH]2)c(O)c2ccccc21	1%	8%	21µM*	-4	-6%	16µM*
O=C(Nc1ccc(-c2cc(C(F)(F)F)nn2-c2ccccc2)cc1)c1cccc(F)c1	.	0%	?	.	.	13µM*
CCCCN(C)CCCNC(=O)c1cn(CC)c2ccc(S(=O)(=O)N3CCc4ccccc4C3)cc2c1=O	-4%	0%	-6%	-59*	5%	18%
COc1ccc(NC(=O)C2CC(=O)N/C(=N/N=C/c3ccco3)S2)cc1 (stereo not given)	19%	2.5µM*	10%	-8	1%	?
O=C(CN1CCCC1)Nc1ccccc1Sc1ccccc1	1%	0%	0%	-1	4%	2%
COc1cc(C2Nc3ccccc3C(=O)N2Cc2ccco2)cc(OC)c1OC (stereo not given)	.	.	-1%	.	.	-4%
Cc1ccc(CNC(=O)C2CC(c3cccc(F)c3)=NO2)cc1 (stereo not given)	25µM*	0%	-7%	-2	-1%	15%
CN(C(=O)c1cc(C(=O)N(C)c2ccccc2)cc([N+](=O)[O-])c1)c1ccccc1	40µM*	0%	5%	0	0%	9%
C=C1C(=O)C23C(O)C1CCC2C12CCCC(C)(COC(C)=O)C1C(O)C3(O)OC2 (stereo not given)	.	-4%	18µM*	-1	2%	9.2µM*
CCOC(=O)Cn1nnnc1CN(Cc1cccs1)Cc1cc2cc(C)ccc2[nH]c1=O	2%	0%	-9%	-31*	-1%	4%
O=C(NCc1ccccn1)C1(C(F)(F)F)C/C(=C\Cc2ccccc2)CCCO1 (stereo not given)	.	.	-7%	.	.	-3%
COc1ccc(C(=O)Oc2ccc(=O)n(-c3ccccc3)n2)cc1	21%	0%	.	1	-1%	1.6µM*
CCOC(=O)c1c(NC(=O)CN(CC)CC)sc2c1CCC2	22µM*	1%	-6%	-1	0%	-12%
Cc1nn2c(CN(C(=O)CN3CCOCC3)c3ccccc3)nnc2c2ccccc12	1%	0%	-13%	-34*	0%[46.1 µM]	-9%
CCOc1ccc(CCNC(=O)c2ccc3[nH]c(C)c(C)c3c2)cc1	.	3%	-4%	.	.	15%
CCCC(=O)Nc1ccc2oc(=O)ccc2c1	3%	-1%	-4%	-3	1%	-5%
CC(CCc1ccc(O)cc1)NCCC(c1ccccc1)c1ccccc1 (stereo not given)	-1%	3%	0%	1	-1%	2%
CCOc1ccc(C(=O)Nc2ccc3c(c2)N(C(C)=O)CCC3)cc1OCC	.	0%	1%	.	.	.
Cc1onc(-c2ccccc2)c1C(=O)OCC(=O)Nc1ccc(Cl)cc1	0%	0%	?	-1	-5%	23µM*
CCCCN1C(=O)C(O)(CC(=O)c2ccc(C)cc2C)c2cc(Br)ccc21 (stereo not given)	.	-1%	?	.	.	26µM*
Cc1cc(C)c2oc(C(=O)N(Cc3cccs3)C3CCS(=O)(=O)C3)cc(=O)c2c1 (stereo not given)	-23%	3%	1%	2	3%	-19%
CC(=O)Oc1ccccc1-c1nc(/C=C/c2ccccc2)no1	3%	11µM*	0%	-1	-23%	?
Cc1cc(C)c(NS(=O)(=O)c2ccc3c(c2)CC(C)N3C(=O)C2CCC2)c(C)c1 (stereo not given)	.	0%	-5%	.	.	21µM*
